VLA-4 agonist: enhancers of LDV-FITC binding to VLA-4 integrin, primary screen, Jurkat cells, flow cytometry | Integrin alpha-4 (Homo sapiens), P13612 | activation, % at 10 µM (by protocol) | 24,000 tested, under 10 active | AID 528, 2006;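 active means fluorescent ligand binding to cells raised by more than 40% of the manganese-induced maximum; inconclusive means compound's own fluorescence above 85% of the ligand control signal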
Proteasome disasm: inhibitors of ATP-driven 26S proteasome dissociation, primary screen, biochemical, bead-based flow cytometry, GFP-tagged proteasome. inhibition of disassembly, % (no concentration beside the values). 0.2% of 24,000 active. AID 751, 2007. anti-FLAG beads, GFP-proteasome disassembly;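 active means inhibition of disassembly above about 33%, limit read from the data; inconclusive means likely self-fluorescent, control bead median signal at least 40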;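 further: higher percent means more bead fluorescence retained so stronger block of disassembly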
VLA-4 antagonist: inhibitors of LDV-FITC binding to Mn2+-activated VLA-4, primary screen, Jurkat cells | inhibition, % at 10 µM (by protocol) | Integrin alpha-4 (Homo sapiens), P13612 | LDV-FITC binding with Mn2+, flow cytometry; 100% = Mn2+-driven binding gain fully reversed | 0.2% of 24,000 active;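 active means inhibition above 50%; inconclusive means compound itself fluorescent, judged against control cell fluorescence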
Autofluor Jurkat: compound autofluorescence on Jurkat cells, primary screen, artefact control for VLA-4 allosteric ligand project, cell-based, flow cytometry. 0.61% of 24,000 active. AID 576, 2007. stronger effect = higher value; 1 = vehicle-only cell background. fluorescence ratio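 (tested at 10 µM compound in the well)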;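 active means fluorescence ratio above 2.44, which is 1 plus 3 SD of all ratios; inconclusive means signal too bright to measure linearly, ratio around 10 or more; inactive means fluorescence ratio below 2.44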;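 further: green fluorescence of cells measured with 488 nm excitation and 530 nm emission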
A number is an active result; i = inactive; ? = inconclusive; nt = not tested or not shown. Most compounds without a hit are left out; they make up all but 1.1% or so of the library.

SMILES	VLA-4 agonist	Proteasome disasm	VLA-4 antagonist	Autofluor Jurkat
CCOCCCNS(=O)(=O)c1ccc2c(c1)oc(=O)n2CC(=O)OCC	?	i	?	2.5
CC(=O)c1c(C)[nH]c(C(=O)N2CCc3ccccc3C2)c1C	i	i	60	i
Cc1cccc(NC(=O)c2sc3nc(-c4ccc(F)cc4)cn3c2C)n1	?	75	?	5.1
O=C1CC(c2ccccc2)Cc2nc(N3CCc4ccccc43)ncc21 (configuration not stated)	i	74	i	i
CCOc1ccc2nc(N3CCC(C(=O)N4CCN(c5ccccn5)CC4)CC3)sc2c1	i	i	54	i
NC(=O)c1nsnc1-c1ccccc1O	?	i	?	i
COc1ccc(-n2c(=O)c3ccccc3n(CC(=O)NC3CCCC3)c2=O)cc1	i	i	i	i
CCCSc1nc(N)c(C#N)c(-c2ccc(C)cc2)c1C#N	i	i	i	i
CCc1ccc2nc(NC3=NCN(CCOC)CN3)nc(C)c2c1	?	i	?	i
Cc1onc(-c2ccccc2)c1C(=O)NC(CC(=O)O)c1ccc(OC(C)C)cc1 (configuration not stated)	i	i	86	i
CCC1CCCCN1C(=O)Cn1c(C(=O)OC)cc2ccsc21 (configuration not stated)	i	i	i	i
CCOC(=O)c1ccc(NS(=O)(=O)c2cnc[nH]2)cc1	i	i	i	i
CCOC(=O)CSc1nc2ccccc2n2cnnc12	?	i	?	7.3
O=c1[nH]c(Nc2ccccc2)cc2ccccc12	?	i	?	2.9
O=C(NCCN1CCCC1)c1ccc(CS(=O)(=O)c2c(Cl)cccc2Cl)o1	i	i	i	i
COc1cc(N2C(=O)NC3CC2(C)Oc2ccccc23)cc(OC)c1OC (configuration not stated)	i	i	i	i
CCOC(=O)c1c(C)oc2c1c1c(c3ccccc32)OCN(Cc2ccccn2)C1	i	nt	79	i
CCn1cc(C(=O)NCCCOC)c(=O)c2cc(S(=O)(=O)N(C)C)ccc21	i	i	i	i
O=C1C(CCS(=O)c2ccccc2)C(=O)N(c2ccccc2)N1c1ccccc1 (configuration not stated)	i	i	58	i
CCN(CC)c1ccc(-c2c(C#N)c(N)nc(OC)c2C#N)cc1	?	57	?	8.2
Cc1ccc2nc(NC3=NCN(Cc4ccco4)CN3)nc(C)c2c1	?	i	?	3.5
CCOc1ccc(/C=c2\sc3nc(-c4ccco4)nn3c2=O)cc1OCC	i	42	i	i
CCOC(=O)N1CCN(c2cc(NCCC(=O)O)c3c4c(onc24)-c2ccccc2C3=O)CC1	?	i	?	4.6
O=C(OC1CCCCC1)c1ccc2c(c1)C1C=CCC1C(C(=O)O)N2 (configuration not stated)	?	i	?	3.8
O=C(NC(NC1CCS(=O)(=O)C1)C(=O)c1ccccc1)c1ccc(Cl)cc1 (configuration not stated)	i	i	i	i
SMILES	VLA-4 agonist	Proteasome disasm	VLA-4 antagonist	Autofluor Jurkat
CCOC(=O)Cn1c(=O)oc2cc(S(=O)(=O)Nc3ccc(N(CC)CC)cc3C)ccc21	?	i	?	4.1
COc1ccc(N2CCN(C(CNS(=O)(=O)c3cc(F)ccc3F)c3cccnc3)CC2)cc1 (configuration not stated)	i	i	i	i
CCS(=O)(=O)N1CCC(C(=O)N2CCc3ccccc3C2)CC1	i	i	i	i
COc1cccc(C2=CC(c3cc(OC)ccc3OC)n3nnnc3N2)c1 (configuration not stated)	i	i	i	i
COc1ccc(NC(=O)CSc2ccccn2)cc1OC	i	i	i	i
O=C(NCCN1CCOCC1)c1nn2c(c1Cl)NC(c1ccccc1)CC2C(F)(F)F (configuration not stated)	i	i	i	i
CCOc1ccc(NC(=O)c2oc3ccccc3c2NC(=O)C(C)C)cc1	?	i	?	2.5
O=C(O)CCCNc1cc(N2CCC3(CC2)OCCO3)c2noc3c2c1C(=O)c1ccccc1-3	?	i	?	5.2
Cc1cccc(C)c1NS(=O)(=O)c1c(C)[nH]c(=O)[nH]c1=O	i	i	i	i
Cc1nnc2ccc(N3CCN(c4cccc(C(F)(F)F)c4)CC3)nn12	i	i	i	i
CN(C)CCCNC(=O)CCC1CCCCC1	i	i	i	i
CCOC(=O)N1CCN(c2c(NCCCN(CC)Cc3ccccc3)c(=O)c2=O)CC1	i	i	i	i
Cc1cccc(NC(=O)c2sc3nc(-c4ccccc4)cn3c2C)n1	?	i	?	3.4

Bioassay records: PubChem BioAssay, NMMLSC
